# This is a sample that favours compounds with a hit; in the whole collection about 3.4% have one here.
# GPR151 ag – activators of human GPR151, primary screen, cell-based, PathHunter beta-arrestin, luminescence. G-protein coupled receptor 151 (Homo sapiens), Q8TDV0. PathHunter beta-arrestin GPR151 cells. activation, % at 11.2 µM. 650,000 compounds, 1% hits; in the data active = activation above about 4.9%
# TEAD-YAP block – TEAD-YAP interaction inhibition, primary screen, TEAD-YAP interaction inhibitor project, luminescence, HEK-TIYL cells | TEAD-Gal4/YAP UAS-luciferase luminescence | AID 1259422, 2018 | inhibition, % at 9.12 µM | 640,000 compounds, 1.4% hits; in the data active = inhibition above about 32%
# FBW7 act – FBW7 E3 ligase activators, primary screen, biochemical, AlphaScreen, human | 650,000 compounds, 0.13% hits | normalized activity (activation), % at 26.1 µM | AlphaScreen FBW7–phospho-cyclin E peptide binding, activator screen | F-box/WD repeat-containing protein 7 (Homo sapiens), Q969H0; in the data active = normalized activity above about 1.9%;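 note: purified mutant Fbw7 with reduced substrate affinity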
# Target sequence (Q969H0 whole entry, looked up): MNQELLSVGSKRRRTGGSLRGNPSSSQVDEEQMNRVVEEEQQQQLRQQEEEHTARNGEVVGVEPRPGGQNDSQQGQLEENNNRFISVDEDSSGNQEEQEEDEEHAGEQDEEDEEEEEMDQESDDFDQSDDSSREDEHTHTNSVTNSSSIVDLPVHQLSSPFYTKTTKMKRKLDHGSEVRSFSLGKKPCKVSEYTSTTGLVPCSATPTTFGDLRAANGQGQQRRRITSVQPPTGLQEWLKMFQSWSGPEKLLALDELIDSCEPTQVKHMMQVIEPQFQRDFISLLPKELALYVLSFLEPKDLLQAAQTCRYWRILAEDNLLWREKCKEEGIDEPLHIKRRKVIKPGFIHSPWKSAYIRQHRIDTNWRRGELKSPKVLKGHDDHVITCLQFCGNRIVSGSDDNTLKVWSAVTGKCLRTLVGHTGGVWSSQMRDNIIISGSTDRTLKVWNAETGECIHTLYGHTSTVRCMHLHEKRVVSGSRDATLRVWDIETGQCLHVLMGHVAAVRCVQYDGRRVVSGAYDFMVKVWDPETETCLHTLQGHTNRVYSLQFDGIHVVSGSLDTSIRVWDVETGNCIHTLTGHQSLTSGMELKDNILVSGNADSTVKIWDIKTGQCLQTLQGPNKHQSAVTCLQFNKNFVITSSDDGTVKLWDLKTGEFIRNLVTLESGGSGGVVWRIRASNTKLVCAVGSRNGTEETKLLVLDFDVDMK
# MITF primary – MITF inhibitors, primary screen, biochemical, AlphaScreen, human; Microphthalmia-associated transcription factor (Homo sapiens), O75030; AlphaScreen MITF homodimerization, bead proximity signal; inhibition, % at 2.6 µM; 650,000 compounds, 0.91% hits; in the data active = inhibition above about 50%
# Numbers stand for hits; n = inactive.
SMILES,GPR151 ag,TEAD-YAP block,FBW7 act,MITF primary
COc1ccc(C2CC(=O)C3=C(C2)NC(C)=C(C(=O)OCc2ccccc2)C3c2ccc(OC)c(Br)c2)cc1 (stereo not drawn),n,48,n,n
CNC(=O)c1ccccc1Nc1cc(NC(=O)C(C)(C)c2ccccc2)ncc1C(F)(F)F,n,n,n,n
CCN1C(=C2C(=O)c3ccccc3C2=O)C=Cc2cc(C)ccc21,n,n,n,n
Cc1cc(C)cc(OCC(=O)Nc2ccc(NC(=O)c3cccs3)cc2)c1,n,n,2.2,n
O=C(NCc1ccc2c(c1)OCO2)c1ccc(N2CCC(NC3CC3)CC2)cc1,n,n,n,n
Cc1ccc(NC(=O)C2CC=CCC2C(=O)O)c(C(=O)c2ccccc2)c1 (stereo not drawn),n,n,n,n
COC(=O)c1ccccc1NC(=O)CN(C)S(=O)(=O)c1ccc2ccccc2c1,n,n,n,n
COc1cc(/C=N/NC(=S)Nc2cccc(C(=O)O)c2)ccc1O,n,32,n,n
C=CCNc1nc2c(c(=O)n(C)c(=O)n2C)n1CCC(C)C,n,32.9,n,n
COc1cc(OC)cc(C(=O)N2CCN(c3cccc(C)c3C)CC2)c1,n,46.8,n,n
COC(=O)C1=C(C(=O)OC)SC(=C2C(=S)C(C)(C)N(C)c3ccc(C)cc32)S1,n,n,n,52
Cn1nc(I)cc1C(=O)Oc1cccc(C2NC(C(=O)O)CS2)c1 (stereo not drawn),n,n,n,n
COc1ccc(C2SCCN2S(=O)(=O)c2ccc(NC(C)=O)cc2)cc1 (stereo not drawn),n,n,n,n
Cc1ccc(S(=O)(=O)N(C)c2ccc(C(=O)N3C(C)CCCC3C)cc2)cc1 (stereo not drawn),n,48.4,n,n
COc1cc(OC)cc(-c2cc3nc(C)cc(NCc4cccnc4)n3n2)c1,n,n,n,n
COc1ccccc1/C=N/NC(=S)Nc1ccccc1OC,n,46,n,n
Fc1ccc(Nc2nc3nonc3nc2Nc2ccccc2F)cc1,n,82.6,n,n
CN(C)c1ccc(/C=C/CN2CCN(Cc3ccc4c(c3)OCO4)CC2)cc1,n,n,n,68
COc1ccc(-c2ccc(SCC(C)=O)nn2)cc1OC,n,n,n,n
COc1ccccc1-n1c(SCC(=O)c2ccccc2)nc(O)cc1=O,n,n,n,n
O=C(N[C@H]1C[C@H]2C(=O)N[C@@H](CO)C(=O)N2C1)c1ccccc1Cl,n,n,n,n
Cn1nc(CC(=O)Nc2ccc(F)c(Cl)c2)c2ccccc2c1=O,n,n,1.9,n
COc1ccccc1-n1c(SCC(=O)Nc2nc(C)cs2)nnc1-c1cccnc1,n,53,n,n
Cn1cc(-c2ccc3cnc(Nc4ccc(-n5cnc(N6CCOCC6)n5)cc4)cc3c2)cn1,n,83,n,n
CCOC(=O)Cn1cc(/C=C2/C(=O)NC(=S)N(Cc3ccco3)C2=O)c2ccccc21,n,n,n,64
SMILES,GPR151 ag,TEAD-YAP block,FBW7 act,MITF primary
O=[N+]([O-])c1ccc(-c2n[nH]c(=S)n2Cc2ccccc2)cc1,n,n,n,n
CC1Cc2ccccc2N1S(=O)(=O)c1ccccc1[N+](=O)[O-] (stereo not drawn),n,n,n,n
CC(O)C#CCN(Cc1ccccc1)C(C)C (stereo not drawn),n,n,n,n
OCCNc1nc(-c2ccc(N3CCOCC3)nc2)nc2c1ncn2-c1ccsc1,n,34,n,n
COc1ccc(S(=O)(=O)n2nc(OC(=O)c3c(F)cccc3Cl)cc2N)cc1,n,n,n,n
c1cc(Nc2ccc(N3CCOCC3)cc2)nc(Nc2ccc(N3CCOCC3)cc2)n1,n,n,n,n
Cc1ccc(Cc2cnc(NC(=O)CCc3ccc(C)o3)s2)cc1,n,67,n,n
N#CC1=C(N)SC(N)=C(C#N)C1c1ccc(Oc2ccccc2)cc1,n,n,n,n
Nc1cccc(-c2cc(NCc3cccc(C(F)(F)F)c3)nc(N)n2)c1,n,43.8,n,n
COc1ccc(CN2CCN(C3CCN(Cc4ccccc4)CC3)CC2)c(OC)c1,n,n,n,n
CC(=O)NC(c1ccc(N(C)C)cc1)c1cc(Cl)c2cccnc2c1O (stereo not drawn),n,n,n,n
CCOc1ccccc1C1CC(=O)Nc2cc(C)c(C)cc21 (stereo not drawn),n,40.9,n,n
CCOC(=O)N1CCc2c(sc(NC(=O)c3cc(OC)c(OC)c(OC)c3)c2C#N)C1,n,n,n,n
COc1ccc(C(=O)Nc2cccc(Cl)c2N2CCCC2)cc1[N+](=O)[O-],n,n,n,n
O=C(/C=C/c1ccccc1)N1CCN(Cc2nc(-c3ccc(F)cc3)cs2)CC1,n,38.6,n,n
COc1ccc(N=c2oc3ccccc3cc2-c2nc3ccccc3[nH]2)cc1,n,38,n,n
Nc1ccc2oc(-c3cc(Br)ccc3Cl)nc2c1,n,41,n,n

# Source: PubChem (The Scripps Research Institute Molecular Screening Center)
